Reference: PubChem BioAssay (Tox21)
“And” between values parts separate entries of the source, which are not always exact repeats. Equal values may be shown once. Results filed as inconclusive are left out. Where a call stands in place of a potency, no number is given. A structure can be active in one record and inactive in another. The source made the active and inactive calls. The call rests on the fitted dose curve; in most records, active means well fitted curve in the direction sought with a large enough effect in the repeat runs; inconclusive means weak or mixed curves; inactive means no such curve, though single readings can be large; an effect the other way counts as inactive or inconclusive.

What was measured:
[1] = target: Nuclear receptor subfamily 1 group I member 2 (Rattus norvegicus) (UniProt Q9R1A7); assay: Rat pregnane X receptor (rPXR) activation by small molecules, qHTS assay (AID 1346983); details: rPXR luciferase reporter cells, One-Glo luminescence, 24 h; max activation: stronger effect = higher value; further: nearly all actives have a fitted effect of over 20% in size; further: potency means the concentration at half of the fitted maximal effect
Method in brief: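 Cell-based rPXR luciferase reporter assay, 2,000 cells per well, rested 5hr at 37 C before compound addition in DMSO, then 24 hr at 37 C. One-Glo reagent was added and luminescence read after 30 min at room temperature.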

[2] = target: Nuclear receptor subfamily 1 group I member 2 (Homo sapiens) (UniProt O75469); assay: Human pregnane X receptor (PXR) activation by small molecules, qHTS assay (AID 1346985); further: nearly all actives have a fitted effect of over 40% in size; further: potency means the concentration at half of the fitted maximal effect
Method in brief: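 DPX-2 cells (HepG2 co-transfected with a PXR response element and a CYP3A4-promoter luciferase construct) were seeded at 2,000 per well, rested 5 hr at 37C, then exposed to DMSO-dissolved compounds for 24 hr. Activation was read as luciferase luminescence.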

[3] = target: Cytochrome P450 2D6 (Homo sapiens) (UniProt P10635); assay: Cytochrome P450 Family 2 Subfamily D Member 6 (CYP2D6) small molecule antagonists: luciferase reporter qHTS assay (AID 1671196); further: nearly all actives have a fitted effect of over 50% in size; further: potency means the concentration at half of the fitted maximal effect; on activity change, negative = inhibition: series mostly up to about 120 µM
Method in brief: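 Read-out is luminescence from luciferin formed by CYP2D6 turnover of a proluciferin substrate, recorded as relative luminescence units. Reactions ran 1 h at room temperature after NADPH regeneration solution was added.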

[4] = target: Cytochrome P450 2C19 (Homo sapiens) (UniProt P33261); assay: Cytochrome P450 Family 2 Subfamily C Member 19 (CYP2C19) small molecule antagonists: luciferase reporter qHTS assay (AID 1671197); further: nearly all actives have a fitted effect of over 65% in size; further: potency means the concentration at half of the fitted maximal effect; on activity change, negative = inhibition: series mostly up to about 120 µM
Method in brief: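 CYP2C19 P450-Glo, 1536-well qHTS. Cpd + enzyme/proluciferin substrate 10 min RT; + NADPH regen, 37C 1 h; stop with luciferin detection reagent, 20 min RT, luminescence (RLU). Pos ctrl ketoconazole.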

[5] = target: Cytochrome P450 2C9 (Homo sapiens) (UniProt P11712); assay: Cytochrome P450 Family 2 Subfamily C Member 9 (CYP2C9) small molecule antagonists: luciferase reporter qHTS assay (AID 1671198); further: nearly all actives have a fitted effect of over 50% in size; further: potency means the concentration at half of the fitted maximal effect; on activity change, negative = inhibition: series mostly up to about 120 µM
Method in brief: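 CYP2C9 activity was measured with a P450-Glo proluciferin substrate. Enzyme–substrate mix was held with compound for 10 min at room temperature, then NADPH regeneration solution was added for 1 h at 37C. Luciferin product was read as luminescence.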

[6] = target: Cytochrome P450 1A2 (Homo sapiens) (UniProt P05177); assay: Cytochrome P450 Family 1 Subfamily A Member 2 (CYP1A2) small molecule antagonists: luciferase reporter qHTS assay (AID 1671199); further: nearly all actives have a fitted effect of over 50% in size; further: potency means the concentration at half of the fitted maximal effect; on activity change, negative = inhibition: series mostly up to about 120 µM
Method in brief: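 P450-Glo CYP1A2, 1536-well qHTS: enzyme/proluciferin substrate + cpd (DMSO), 10 min RT; NADPH regen, 1 h RT; detection reagent, 20 min; luminescence, RLU.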

[7] = target: Voltage-gated inwardly rectifying potassium channel KCNH2 (Homo sapiens) (UniProt Q12809); assay: Human Ether-a-go-go-Related Gene (hERG) channel small molecule antagonists: fluorescence cell-based qHTS assay (AID 1671200);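 further: hERG-expressing U2OS cells given a thallium stimulus after FluxOR II dye loading; series mostly up to about 77 µM; nearly all actives have a fitted effect of over 50% in size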
Method in brief: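 Fluorescence at 540 nm emission (480 nm excitation) was recorded kinetically for 2 min at 1-second intervals once the thallium-containing stimulus reached cells previously loaded with FluxOR II dye.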

[8] = target: Cytochrome P450 3A4 (Homo sapiens) (UniProt P08684); assay: Cytochrome P450 Family 3 Subfamily A Member 4 (CYP3A4) small molecule antagonists: luciferase reporter qHTS assay (AID 1671201); further: nearly all actives have a fitted effect of over 50% in size; further: potency means the concentration at half of the fitted maximal effect; on activity change, negative = inhibition: series mostly up to about 120 µM
Method in brief: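 qHTS, 1536-well. CYP3A4 + proluciferin substrate, cpd 10 min RT → NADPH regen 1 h RT → detection reagent 20 min → luminescence (RLU). Ketoconazole positive control.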

Sequence of Cytochrome P450 2C9 (Homo sapiens) (P11712 whole entry, looked up): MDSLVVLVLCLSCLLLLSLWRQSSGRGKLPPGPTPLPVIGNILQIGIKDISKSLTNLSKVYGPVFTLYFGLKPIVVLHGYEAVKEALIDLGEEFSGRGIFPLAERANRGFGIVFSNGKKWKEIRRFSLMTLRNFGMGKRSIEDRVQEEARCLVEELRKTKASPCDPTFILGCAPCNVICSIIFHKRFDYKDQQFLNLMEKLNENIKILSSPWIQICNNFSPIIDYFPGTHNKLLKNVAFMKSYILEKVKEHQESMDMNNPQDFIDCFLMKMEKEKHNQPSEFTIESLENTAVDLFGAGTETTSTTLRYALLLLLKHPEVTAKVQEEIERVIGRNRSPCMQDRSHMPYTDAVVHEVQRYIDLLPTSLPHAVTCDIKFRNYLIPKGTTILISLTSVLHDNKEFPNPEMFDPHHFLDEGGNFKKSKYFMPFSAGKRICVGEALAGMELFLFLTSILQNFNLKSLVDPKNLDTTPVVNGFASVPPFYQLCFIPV
Sequence of Nuclear receptor subfamily 1 group I member 2 (Rattus norvegicus) (Q9R1A7 whole entry, looked up): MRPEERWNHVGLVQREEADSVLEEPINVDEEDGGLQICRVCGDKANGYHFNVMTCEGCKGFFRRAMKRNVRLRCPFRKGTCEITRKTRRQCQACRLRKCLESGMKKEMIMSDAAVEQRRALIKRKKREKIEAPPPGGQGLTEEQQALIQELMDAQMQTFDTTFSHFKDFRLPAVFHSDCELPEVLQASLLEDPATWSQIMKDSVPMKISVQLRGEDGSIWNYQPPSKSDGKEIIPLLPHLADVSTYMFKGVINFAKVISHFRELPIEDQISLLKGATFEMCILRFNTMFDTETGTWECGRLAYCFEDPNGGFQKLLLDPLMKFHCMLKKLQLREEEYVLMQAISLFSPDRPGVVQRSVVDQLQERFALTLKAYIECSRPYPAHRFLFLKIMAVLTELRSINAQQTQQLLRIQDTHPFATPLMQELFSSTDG
Sequence of Voltage-gated inwardly rectifying potassium channel KCNH2 (Homo sapiens) (Q12809 whole entry, looked up): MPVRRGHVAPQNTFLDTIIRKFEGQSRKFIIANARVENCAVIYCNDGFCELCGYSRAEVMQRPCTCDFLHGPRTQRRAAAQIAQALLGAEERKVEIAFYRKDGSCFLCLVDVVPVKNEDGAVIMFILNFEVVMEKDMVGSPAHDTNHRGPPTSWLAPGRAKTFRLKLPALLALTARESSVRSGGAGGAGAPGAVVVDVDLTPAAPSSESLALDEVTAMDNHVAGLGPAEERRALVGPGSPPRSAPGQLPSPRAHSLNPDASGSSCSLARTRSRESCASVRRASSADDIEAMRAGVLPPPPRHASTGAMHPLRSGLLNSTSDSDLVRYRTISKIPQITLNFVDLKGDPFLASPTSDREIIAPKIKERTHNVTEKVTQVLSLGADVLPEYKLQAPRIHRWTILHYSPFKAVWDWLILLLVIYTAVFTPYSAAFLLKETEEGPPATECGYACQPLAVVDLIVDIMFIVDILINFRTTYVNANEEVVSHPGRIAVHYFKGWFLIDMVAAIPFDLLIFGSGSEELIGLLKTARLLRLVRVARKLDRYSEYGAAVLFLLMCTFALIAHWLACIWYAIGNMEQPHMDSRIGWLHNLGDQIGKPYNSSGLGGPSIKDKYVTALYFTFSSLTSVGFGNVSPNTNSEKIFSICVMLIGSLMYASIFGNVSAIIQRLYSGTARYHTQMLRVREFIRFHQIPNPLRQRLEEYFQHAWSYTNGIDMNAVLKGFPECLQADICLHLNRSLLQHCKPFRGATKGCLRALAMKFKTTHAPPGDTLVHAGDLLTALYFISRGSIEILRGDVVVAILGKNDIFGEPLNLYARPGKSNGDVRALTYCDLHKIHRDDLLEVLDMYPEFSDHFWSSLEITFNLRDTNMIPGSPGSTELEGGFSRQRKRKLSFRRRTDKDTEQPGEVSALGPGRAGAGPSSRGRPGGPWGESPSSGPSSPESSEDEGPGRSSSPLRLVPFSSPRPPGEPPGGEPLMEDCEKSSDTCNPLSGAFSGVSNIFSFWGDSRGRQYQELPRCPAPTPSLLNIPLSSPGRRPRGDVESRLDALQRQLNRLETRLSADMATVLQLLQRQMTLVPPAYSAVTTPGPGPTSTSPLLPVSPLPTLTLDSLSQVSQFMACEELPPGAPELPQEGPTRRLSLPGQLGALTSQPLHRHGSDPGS
Sequence of Cytochrome P450 3A4 (Homo sapiens) (P08684 whole entry, looked up): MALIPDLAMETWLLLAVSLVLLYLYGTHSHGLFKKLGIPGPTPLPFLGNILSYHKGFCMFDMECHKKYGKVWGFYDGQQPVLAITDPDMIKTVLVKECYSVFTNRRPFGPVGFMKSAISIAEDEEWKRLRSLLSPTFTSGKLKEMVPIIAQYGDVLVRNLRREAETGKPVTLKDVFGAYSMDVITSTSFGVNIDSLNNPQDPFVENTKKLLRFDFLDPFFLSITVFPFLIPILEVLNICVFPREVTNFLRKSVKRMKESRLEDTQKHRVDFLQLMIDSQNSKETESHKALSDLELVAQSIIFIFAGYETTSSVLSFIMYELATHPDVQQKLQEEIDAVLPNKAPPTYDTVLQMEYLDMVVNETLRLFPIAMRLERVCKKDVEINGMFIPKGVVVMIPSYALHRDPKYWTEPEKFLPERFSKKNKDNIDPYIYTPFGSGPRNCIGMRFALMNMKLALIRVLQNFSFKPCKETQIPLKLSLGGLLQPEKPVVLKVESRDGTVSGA
Sequence of Cytochrome P450 1A2 (Homo sapiens) (P05177 whole entry, looked up): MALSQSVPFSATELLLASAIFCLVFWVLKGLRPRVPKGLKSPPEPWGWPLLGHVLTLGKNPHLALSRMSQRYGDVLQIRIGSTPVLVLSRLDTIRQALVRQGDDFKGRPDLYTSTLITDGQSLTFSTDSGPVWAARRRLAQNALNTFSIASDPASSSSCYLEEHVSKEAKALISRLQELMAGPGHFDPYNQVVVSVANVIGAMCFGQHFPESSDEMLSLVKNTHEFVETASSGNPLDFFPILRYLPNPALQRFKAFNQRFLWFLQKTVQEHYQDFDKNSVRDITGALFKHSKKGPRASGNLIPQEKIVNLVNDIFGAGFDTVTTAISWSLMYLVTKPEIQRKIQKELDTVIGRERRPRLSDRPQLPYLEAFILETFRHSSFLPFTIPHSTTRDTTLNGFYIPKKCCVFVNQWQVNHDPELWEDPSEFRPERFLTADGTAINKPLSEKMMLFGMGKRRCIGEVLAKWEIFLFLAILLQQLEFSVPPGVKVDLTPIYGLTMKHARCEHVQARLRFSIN
Sequence of Cytochrome P450 2C19 (Homo sapiens) (P33261 whole entry, looked up): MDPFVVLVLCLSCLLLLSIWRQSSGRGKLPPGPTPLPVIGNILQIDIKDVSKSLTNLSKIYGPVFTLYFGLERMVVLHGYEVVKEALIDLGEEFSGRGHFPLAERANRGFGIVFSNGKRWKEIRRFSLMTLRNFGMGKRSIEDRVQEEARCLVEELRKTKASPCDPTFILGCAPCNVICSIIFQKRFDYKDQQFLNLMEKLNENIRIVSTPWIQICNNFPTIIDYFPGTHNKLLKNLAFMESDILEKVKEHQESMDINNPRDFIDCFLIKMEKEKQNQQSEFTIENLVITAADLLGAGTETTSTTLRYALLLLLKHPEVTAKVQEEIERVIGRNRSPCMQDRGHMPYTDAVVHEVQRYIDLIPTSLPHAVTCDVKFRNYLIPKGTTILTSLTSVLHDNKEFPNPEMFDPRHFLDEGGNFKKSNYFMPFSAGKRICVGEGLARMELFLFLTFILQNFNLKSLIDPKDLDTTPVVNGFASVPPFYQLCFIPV
Sequence of Cytochrome P450 2D6 (Homo sapiens) (P10635 whole entry, looked up): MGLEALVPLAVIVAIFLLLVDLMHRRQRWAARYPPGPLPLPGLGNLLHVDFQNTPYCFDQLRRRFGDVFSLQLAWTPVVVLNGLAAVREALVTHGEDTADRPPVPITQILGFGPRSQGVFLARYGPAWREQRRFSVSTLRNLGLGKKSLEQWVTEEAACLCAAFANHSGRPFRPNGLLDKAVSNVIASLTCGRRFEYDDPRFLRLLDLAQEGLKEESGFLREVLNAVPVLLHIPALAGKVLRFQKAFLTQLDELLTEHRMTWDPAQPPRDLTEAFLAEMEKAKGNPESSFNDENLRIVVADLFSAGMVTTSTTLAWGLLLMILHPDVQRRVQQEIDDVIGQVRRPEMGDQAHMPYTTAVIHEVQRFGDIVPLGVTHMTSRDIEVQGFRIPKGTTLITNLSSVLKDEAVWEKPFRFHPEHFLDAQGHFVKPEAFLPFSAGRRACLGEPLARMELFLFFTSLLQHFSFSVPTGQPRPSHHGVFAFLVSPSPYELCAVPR

SMILES	max activation [1]	Potency [2]	Potency [3]	Potency [4]	Potency [5]	Potency [6]	outcome [7]	Potency [8]	Potency [1]	activity change, negative = inhibition [7]	activity change, negative = inhibition [5]
CC(=O)Nc1cccc(O)c1	-2.31% (inactive)	inactive	inactive	inactive	inactive	inactive	inactive	inactive			
O=c1[nH]c(=O)n([C@H]2CCCO2)cc1F	-0.0643% (inactive)	inactive	inactive	inactive	inactive	inactive	inactive	inactive			
COc1cc(Cc2cnc(N)nc2N)cc(OC)c1OC			inactive	inactive	inactive	35.5 µM (active) and inactive	inactive				
OCCOCCOCCO	-2.18% (inactive)	inactive	inactive	inactive	inactive	inactive	inactive	inactive			
CC[C@H](C)C(=O)O[C@H]1C[C@@H](C)C=C2C=C[C@H](C)[C@H](CC[C@@H]3C[C@@H](O)CC(=O)O3)[C@H]21			36.1 µM (active) and inactive			inactive			12.6 µM (active)		
OCCOCCN1CCN(C2=Nc3ccccc3Sc3ccccc32)CC1	9.6% (inactive)										
CC(C)(C)[C@@H](O)[C@@H](Cc1ccc(Cl)cc1)n1cncn1			71 µM (active)	250 nM (active) and 159 nM (active)	11.2 µM (active) and 22.4 µM (active)	inactive	inactive	112 nM (active) and 200 nM (active)			
C=C(C)C(=O)O[C@H]1C[C@@H]2CC[C@@]1(C)C2(C)C			inactive	17.7 µM (active) and inactive	inactive	inactive	inactive	inactive			
C[C@H]1C[C@@H]2[C@H]([C@@H](O)C[C@@]3(C)[C@H]2CC[C@]3(O)C(=O)CO)[C@@]2(C)C=CC(=O)C=C12						inactive	inactive		1.58 µM (active)		
CCCCC(CC)COC(=O)C(C#N)=C(c1ccccc1)c1ccccc1 (configuration not stated)		10 µM (active)	5.03 µM (active) and 5.49 µM (active)	7.1 µM (active)	2.83 µM (active) and 3.09 µM (active)	31.7 µM (active)	inactive				
Cc1cc(C)c(C)cc1C			inactive	inactive	inactive	inactive	inactive	inactive			
CC(O)COCC(C)O (configuration not stated)			inactive	inactive	inactive	inactive	inactive	inactive			
COCCCOc1ccnc(CS(=O)c2nc3ccccc3[nH]2)c1C (configuration not stated)							inactive		14.1 µM (active)		
O=C(O)c1cc(O)c(O)c(O)c1	-1.49% (inactive)	inactive	inactive			inactive	inactive	inactive			
CC(C)CC(=O)CC(C)C			inactive	inactive	inactive	inactive	inactive	22.7 µM (active) and inactive			
C#C[C@]1(O)CC[C@H]2[C@@H]3CCC4=CC(=O)CC[C@@H]4[C@H]3CC[C@@]21C	-1% (inactive)	inactive	inactive	5.03 µM (active) and 4.36 µM (active)		inactive	inactive				
CC(c1cc2ccccc2s1)N(O)C(N)=O (configuration not stated)	1.87% (inactive)	inactive	inactive	31.7 µM (active)	71 µM (active)	8.94 µM (active) and 11.5 µM (active)	inactive	20 µM (active)			
C=CCNC(N)=S	-2.6% (inactive)	inactive	61.9 µM (active) and inactive	69.4 µM (active) and inactive	inactive	inactive	inactive	inactive			
CC1=CC(=O)NS(=O)(=O)O1	-3.96% (inactive)						inactive				
CCc1ccc(CCOc2ccc(CC3SC(=O)NC3=O)cc2)nc1 (configuration not stated)	-8.65% (inactive)		inactive	inactive	31.7 µM (active) and 30.9 µM (active)	inactive	inactive				
O=c1[nH]c(=O)n([C@H]2C[C@H](O)[C@@H](CO)O2)cc1Br		inactive	inactive	inactive	inactive	40.6 µM (active) and inactive	inactive	inactive	4.47 µM (active)		
CC1CCC2CC1C2(C)C (configuration not stated)			21.6 µM (active) and inactive	inactive	inactive	inactive	inactive	inactive and 39.9 µM (active)			
C#CCN(C)Cc1ccccc1	-0.422% (inactive)	inactive		inactive	inactive		inactive	inactive			
OC[C@H]1O[C@@](CO)(O[C@H]2O[C@H](CO)[C@@H](O)[C@H](O)[C@H]2O)[C@@H](O)[C@@H]1O	0.408% (inactive)	inactive	inactive	inactive	inactive	inactive	inactive	inactive			
CCCCCCCCCCCCCCO			inactive	inactive	inactive	22.4 µM (active)	inactive	inactive			
CC(=O)Nc1ccccc1	-1.12% (inactive)	inactive	inactive	71.3 µM (active) and inactive	inactive	inactive	inactive	inactive			

SMILES	max activation [1]	Potency [2]	Potency [3]	Potency [4]	Potency [5]	Potency [6]	outcome [7]	Potency [8]	Potency [1]	activity change, negative = inhibition [7]	activity change, negative = inhibition [5]
CN(C)CCCN			inactive	inactive	inactive	inactive	inactive	inactive			
CCCCCC(N)=O	-0.768% (inactive)	inactive	inactive	inactive	inactive	inactive	inactive	inactive			
CCN(CC)CCCC(C)Nc1ccnc2cc(Cl)ccc12 (configuration not stated)	-1.5% (inactive)	inactive								0.661% [at 6.97 µM] (inactive) and 1.69% [at 15.8 µM] (inactive)	
CC1=CCC2CC1C2(C)C (configuration not stated)	-0.804% (inactive)	inactive	inactive and 7.1 µM (active)	inactive	inactive	inactive	inactive	inactive			
O=C(O)c1cc(C(=O)O)cc(S(=O)(=O)O)c1			36 µM (active)	inactive	inactive	inactive and 39.9 µM (active)	inactive	inactive			
CC(=O)OCC(=O)[C@@]12N=C(C)O[C@@H]1C[C@H]1[C@@H]3CCC4=CC(=O)C=C[C@]4(C)[C@H]3[C@@H](O)C[C@@]12C		inactive	inactive	inactive	inactive	inactive and 17.4 µM (active)	inactive	inactive	15.8 µM (active)		
NNc1nncc2ccccc12							inactive		0.112 µM (active)		
N[C@@H](Cc1cc(I)c(Oc2cc(I)c(O)c(I)c2)c(I)c1)C(=O)O	-0.369% (inactive)		inactive	inactive			inactive	inactive			
C=C(C)C(=O)OCCOCCOCCOC(=O)C(=C)C			20 µM (active) and inactive	22.5 µM (active) and 31.7 µM (active)	40 µM (active)	40 µM (active) and 28.3 µM (active)	inactive	inactive			
O=C(O)[C@H](O)[C@@H](O)[C@H](O)[C@H](O)CO	-0.835% (inactive) and -2.16% (inactive)	inactive	inactive	89.2 µM (active)			inactive	inactive			3.47% [at 4.07 µM] (inactive)
CN(C)CCC(c1ccccc1)c1ccccn1 (configuration not stated)	-3.67% (inactive)		35.7 µM (active)	inactive	inactive	40 µM (active) and inactive	inactive	inactive			
O=S1(=O)CC=CC1			inactive	inactive	inactive	inactive	inactive	inactive			
COc1ccc(Nc2ccccc2)c(C)c1			inactive	inactive and 3.17 µM (active)	inactive	inactive and 11.2 µM (active)	inactive	inactive			
O=C(O)c1cc(=O)c2c(OCC(O)COc3cccc4oc(C(=O)O)cc(=O)c34)cccc2o1			inactive	inactive	inactive	inactive	inactive	inactive			
O=S(=O)(O)c1ccc2ccccc2c1			inactive	inactive	inactive	inactive	inactive	inactive			
CCCCCCCC(=O)OC			inactive	inactive	inactive	inactive	inactive	inactive			
O=C(OCCOCCOC(=O)c1ccccc1)c1ccccc1			inactive	35.5 µM (active) and 39.9 µM (active)	8.91 µM (active) and 14.2 µM (active)	5.01 µM (active) and 8.94 µM (active)	inactive	inactive			
Cc1ccc2oc(=O)ccc2c1			inactive	inactive and 35.6 µM (active)	inactive	32.6 µM (active) and 31.7 µM (active)	inactive	inactive			
Fc1ccc(Br)cc1			inactive	71.7 µM (active) and inactive	inactive	40.3 µM (active) and inactive	inactive	inactive			
CC(C)c1ccc(S(=O)(=O)O)cc1			inactive	inactive	inactive	inactive	inactive	inactive			
COS(C)(=O)=O			inactive	inactive	inactive	inactive	inactive	inactive			
C=CCOC(=O)c1ccccc1C(=O)OCC=C			inactive	1.56 µM (active) and 1.26 µM (active)	3.93 µM (active) and 5.64 µM (active)	2.48 µM (active) and 3.56 µM (active)	inactive	3.12 µM (active) and 6.33 µM (active)			
O=C(O)CCCC[C@@H]1SC[C@@H]2NC(=O)N[C@@H]21			inactive	inactive	inactive	inactive	inactive	inactive			
CN(C)CCOCCN(C)C			inactive	inactive	inactive	inactive	inactive	inactive			
ON=C1CCCCC1			inactive	32 µM (active) and inactive	inactive	32 µM (active) and inactive	inactive	inactive			
